Results as given in PubChem BioAssay.
For some of these results: Results with a measured potency or affinity are listed apart. The list shows a part of the results. The source made the active and inactive calls.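 Rule for the calls, unless noted: active = compound raising the membrane signal above positive-control mean plus 3 SD in both repeats, and a primary screen hit; inactive = the rest.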

How the values were obtained:
[1] = tested on: TRPC4 beta (transient receptor potential cation channel C4), mouse; test: TRPC4 cation channel opening, retest – cell-based, Fluo4 calcium, HEK293 TRPC4beta/mu-opioid, duplicates, 10 µM, confirmation (AID 2426;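 active = fluorescence ratio normalized to control raised more than 50% in primary screen plus both repeat runs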); conditions: Fluo4 calcium fluorescence, at 10 µM; stronger effect = higher value
[2] = tested on: transient receptor potential cation channel C4 beta (TRPC4), mouse; test: TRPC4 cation channel opening, second retest – cell-based, second round, Fluo4, HEK293 TRPC4beta/mu-opioid, 1 µM, confirmation (AID 2461;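 active = primary screen active and over 50% activation in each of two duplicate runs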); conditions: Fluo4 calcium fluorescence, at 1 µM; stronger effect = higher value
[3] = tested on: TRPC4 (transient receptor potential cation channel C4 beta), mouse; test: potentiation of DAMGO EC20 TRPC4 response – cell-based, second round, Fluo-4, HEK293 TRPC4beta/mu-opioid, 1 µM, confirmation (AID 2554;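 active = primary screen hit whose fluorescence ratio, in both repeats, exceeds the weak agonist control mean by 3 SD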); conditions: DAMGO EC20, Fluo-4 calcium flux, at 1 µM; stronger effect = higher value
[4] = tested on: TRPC4 beta (transient receptor potential cation channel C4), mouse; test: potentiation of DAMGO EC20 TRPC4 response – cell-based, Fluo-4, HEK293 TRPC4beta/mu-opioid, confirmation (AID 2555;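 active = primary screen hit whose calcium fluorescence ratio, in both repeats, exceeds the weak agonist control mean by 3 SD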); conditions: DAMGO EC20, Fluo-4 calcium flux, at 10 µM; stronger effect = higher value
[5] = target: Short transient receptor potential channel 4 (Mus musculus) (UniProt Q9QUQ5); test: blockers of DAMGO-evoked TRPC4 calcium flux – cell-based, Fluo4, HEK293 TRPC4beta/mu-opioid, confirmation (AID 2636;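 active = calcium signal cut by more than 3 SD below the full-agonist control yet still positive, in both repeats and the earlier primary screen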); conditions: at 10 µM; stronger effect = higher value
Short transient receptor potential channel 4 (Mus musculus), sequence (Q9QUQ5 whole entry, looked up): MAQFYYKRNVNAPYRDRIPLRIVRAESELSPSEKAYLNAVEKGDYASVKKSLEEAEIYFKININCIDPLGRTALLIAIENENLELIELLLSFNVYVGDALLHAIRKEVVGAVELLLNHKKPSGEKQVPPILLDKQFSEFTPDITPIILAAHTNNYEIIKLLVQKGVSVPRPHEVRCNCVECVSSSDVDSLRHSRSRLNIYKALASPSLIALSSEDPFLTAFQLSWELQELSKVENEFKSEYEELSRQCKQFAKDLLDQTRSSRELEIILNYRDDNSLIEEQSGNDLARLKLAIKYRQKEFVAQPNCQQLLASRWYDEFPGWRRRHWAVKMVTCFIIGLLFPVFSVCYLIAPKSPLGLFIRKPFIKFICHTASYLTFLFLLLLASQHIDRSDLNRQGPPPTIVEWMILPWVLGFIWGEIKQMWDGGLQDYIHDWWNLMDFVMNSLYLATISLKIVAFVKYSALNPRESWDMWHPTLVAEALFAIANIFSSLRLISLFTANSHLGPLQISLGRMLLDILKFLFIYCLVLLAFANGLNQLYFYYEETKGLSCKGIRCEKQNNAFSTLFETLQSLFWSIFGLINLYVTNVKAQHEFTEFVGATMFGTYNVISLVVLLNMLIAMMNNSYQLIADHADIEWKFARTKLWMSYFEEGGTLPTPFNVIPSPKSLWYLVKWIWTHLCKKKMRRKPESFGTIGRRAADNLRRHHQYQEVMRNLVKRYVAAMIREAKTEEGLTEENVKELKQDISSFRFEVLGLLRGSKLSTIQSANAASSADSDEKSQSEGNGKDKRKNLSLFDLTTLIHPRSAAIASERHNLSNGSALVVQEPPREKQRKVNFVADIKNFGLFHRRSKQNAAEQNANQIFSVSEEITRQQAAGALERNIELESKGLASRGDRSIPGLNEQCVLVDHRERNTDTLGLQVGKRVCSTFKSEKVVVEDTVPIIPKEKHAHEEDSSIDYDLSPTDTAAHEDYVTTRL

[6] = target: Short transient receptor potential channel 4 (Mus musculus) (UniProt Q9QUQ5); test: blockers of DAMGO-evoked TRPC4 calcium flux – cell-based, second round, Fluo4, HEK293 TRPC4beta/mu-opioid, 1 µM, confirmation (AID 2637;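 active = calcium signal ratio cut to more than 3 SD under the fully stimulated control mean yet still positive, in both repeats and the primary screen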); conditions: at 1 µM; stronger effect = higher value
[7] = target: Short transient receptor potential channel 4 (Mus musculus) (UniProt Q9QUQ5); test: calcium entry via TRPC4 opening agents – cell-based, HEK293 TRPC4/mu-opioid, Fluo-4 calcium, dose response (AID 434937;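 active = primary screen activator hit with a dose response curve and TRPC4 channel activation at any tested dose; inactive = no activation, no dose response, or not a primary hit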)
[8] = target: Short transient receptor potential channel 4 (Mus musculus) (UniProt Q9QUQ5); test: potentiation of DAMGO-evoked TRPC4 calcium signal – cell-based, HEK293 TRPC4/mu-opioid, Fluo-4 calcium, EC20 DAMGO, dose response (AID 434941;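 active = earlier screen potentiator hit that boosts the TRPC4 ion channel at some dose, with a dose response; inactive = no potentiation, no dose response, or not a prior hit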;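 note: calcium entry triggered by an EC20 dose of DAMGO at the co-expressed mu-opioid receptor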)
[9] = target: Short transient receptor potential channel 4 (Mus musculus) (UniProt Q9QUQ5); test: block of DAMGO-driven TRPC4 calcium entry – cell-based, HEK293 TRPC4/mu-opioid, Fluo-4 calcium, dose response (AID 434942;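 active = primary screen inhibitor hit that blocks the TRPC4 channel at some tested dose, yielding a dose curve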)
[10] = target: Short transient receptor potential channel 6 (Mus musculus) (UniProt Q61143); test: TRPC6 blockade by TRPC4 inhibitor hits – cell-based, HEK293, membrane potential dye, duplicate, selectivity assay for TRPC4 inhibitor project, confirmation (AID 434948;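 active = active in primary screen and both duplicates, each dropping signal beyond three positive-control SD with fluorescence still positive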); conditions: HEK293 TRPC6, membrane potential dye fluorescence, at 10 µM, stimulated with maximal-effect acetylcholine; stronger effect = higher value
Short transient receptor potential channel 6 (Mus musculus), sequence (Q61143 whole entry, looked up): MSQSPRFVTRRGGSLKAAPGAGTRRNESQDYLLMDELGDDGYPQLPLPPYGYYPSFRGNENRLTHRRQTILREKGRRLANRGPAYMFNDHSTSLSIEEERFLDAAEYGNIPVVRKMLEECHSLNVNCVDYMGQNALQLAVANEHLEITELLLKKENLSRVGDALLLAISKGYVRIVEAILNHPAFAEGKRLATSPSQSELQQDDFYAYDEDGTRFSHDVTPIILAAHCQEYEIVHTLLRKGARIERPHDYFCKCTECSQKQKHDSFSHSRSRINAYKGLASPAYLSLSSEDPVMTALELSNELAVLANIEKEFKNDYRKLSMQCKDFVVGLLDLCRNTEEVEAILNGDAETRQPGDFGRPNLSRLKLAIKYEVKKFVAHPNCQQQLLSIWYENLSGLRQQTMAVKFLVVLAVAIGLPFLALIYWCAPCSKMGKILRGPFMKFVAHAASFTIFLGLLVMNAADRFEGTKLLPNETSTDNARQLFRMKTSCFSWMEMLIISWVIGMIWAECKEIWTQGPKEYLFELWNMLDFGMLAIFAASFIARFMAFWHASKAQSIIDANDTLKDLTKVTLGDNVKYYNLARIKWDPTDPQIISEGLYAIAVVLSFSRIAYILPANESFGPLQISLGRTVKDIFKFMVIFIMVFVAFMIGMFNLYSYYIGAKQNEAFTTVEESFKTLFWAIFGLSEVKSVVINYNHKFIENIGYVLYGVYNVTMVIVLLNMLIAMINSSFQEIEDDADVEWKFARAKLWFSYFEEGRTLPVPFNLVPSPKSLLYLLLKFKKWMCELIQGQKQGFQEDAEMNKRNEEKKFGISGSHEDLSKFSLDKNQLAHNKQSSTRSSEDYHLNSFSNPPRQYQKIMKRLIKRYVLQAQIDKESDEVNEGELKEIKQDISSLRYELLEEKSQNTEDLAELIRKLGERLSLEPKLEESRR

[11] = target: Short transient receptor potential channel 6 (Mus musculus) (UniProt Q61143); test: TRPC6 opening by TRPC4 activator hits – cell-based, HEK293, membrane potential dye, duplicate, selectivity assay for TRPC4 activator project, confirmation (AID 434950;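 active = membrane potential signal rise above negative control mean plus 3 SD in both duplicates, also active in the earlier TRPC4 screen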); conditions: HEK293 TRPC6, membrane potential fluorescence, at 10 µM; activation: stronger effect = higher value; outcome: activation
[12] = target: Short transient receptor potential channel 6 (Mus musculus) (UniProt Q61143); test: positive modulators of mouse TRPC6 channel – HEK293 cells, membrane potential dye, duplicate, selectivity assay for TRPC4 potentiator project, confirmation (AID 434952); conditions: HEK293 TRPC6, membrane potential dye fluorescence, at 10 µM, maximal acetylcholine added after compound; stronger effect = higher value
[13] = target: Short transient receptor potential channel 4 (Mus musculus) (UniProt Q9QUQ5); test: calcium flux activators in TRPC4/5HT1a cells, counter-screen for TRPC4 activator project, cell-based, second counter screen, HEK293 TRPC4/5HT1a, Fluo-4 (AID 434977;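 active = calcium signal rise above buffer-control mean plus 5 SD in both duplicates, and also a hit in the primary screen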); conditions: Fluo-4 calcium flux, at 10 µM; stronger effect = higher value
[14] = serotonin-gated TRPC4 signal block – cell-based, second counter screen, HEK293 TRPC4/5HT1a, Fluo-4, counter-screen for TRPC4 inhibitor project, confirmation (AID 434978;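 active = primary screen active whose calcium signal fell more than 3 SD beyond the full-serotonin control mean in both duplicate plates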;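 note: serotonin given first at submaximal then at maximal dose after compound preincubation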); conditions: Fluo-4 calcium flux, at 10 µM, serotonin added to trigger calcium flux; stronger effect = higher value
[15] = tested on: TRPC4 (mouse), co-expressed with 5HT1a in HEK293; test: enhancement of serotonin-evoked TRPC4 response – cell-based, second counter screen, HEK293 TRPC4/5HT1a, Fluo-4, counter-screen for TRPC4 potentiator project, confirmation (AID 434979;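 active = signal rise over 3 SD above mean of control wells given weak agonist, in both repeats and first screen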); conditions: Fluo-4 calcium flux, at 10 µM, serotonin added at its EC20 dose; stronger effect = higher value
[16] = nonspecific calcium rise without TRPC4 – cell-based, HEK293 mu-opioid receptor line, counter-screen for TRPC4 activator project, confirmation (AID 449723;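 active = hit in primary screen, with calcium signal over 5 SD above buffer well mean in both duplicates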;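 note: counter screen cells carry the mu-opioid receptor alone and lack TRPC4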); conditions: HEK293 mu-opioid cells, Fluo-4 calcium fluorescence, at 10 µM; stronger effect = higher value
[17] = nonspecific potentiation of DAMGO calcium response – cell-based, HEK293 mu-opioid receptor line, counter-screen for TRPC4 allosteric potentiator project, confirmation (AID 449724;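 active = calcium signal rise more than 3 SD above the low-dose agonist control mean, in both duplicate plates and the primary screen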); conditions: HEK293 mu-opioid receptor cells, Fluo-4 calcium flux, at 10 µM, compound added before EC20 DAMGO stimulus; stronger effect = higher value
[18] = parental CHO-K1 cell activation, no KCNQ2 – FluxOR thallium flux, duplicate, counter-screen for KCNQ2 potentiator project, confirmation (AID 2282;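 active = signal rise of at least 3 SD above the untreated control mean, in both duplicate wells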;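 note: counter screen of KCNQ2 potentiator hits so any rise reflects channel-independent effects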); conditions: parental CHO-K1 cells, FluxOR thallium flux fluorescence; at 10 µM; stronger effect = higher value; zero = vehicle mean+3SD, 100% = vehicle-minus-blank window
[19] = target: Potassium voltage-gated channel subfamily KQT member 1 (Homo sapiens) (UniProt P51787); test: KCNQ1 activation in stable CHO cells – cell-based, FluxOR thallium flux, selectivity assay for KCNQ2 potentiator project, confirmation (AID 2283;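 active = fluorescence ratio rise of at least 3 SD of vehicle wells above their mean, in both replicate wells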;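 note: 0% = vehicle mean plus 3 SD and 100% = vehicle minus unstimulated blank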); conditions: FluxOR thallium flux fluorescence, at 10 µM, stronger effect = higher value, beyond 3SD, as % of vehicle-control signal
Potassium voltage-gated channel subfamily KQT member 1 (Homo sapiens), sequence (P51787 whole entry, looked up): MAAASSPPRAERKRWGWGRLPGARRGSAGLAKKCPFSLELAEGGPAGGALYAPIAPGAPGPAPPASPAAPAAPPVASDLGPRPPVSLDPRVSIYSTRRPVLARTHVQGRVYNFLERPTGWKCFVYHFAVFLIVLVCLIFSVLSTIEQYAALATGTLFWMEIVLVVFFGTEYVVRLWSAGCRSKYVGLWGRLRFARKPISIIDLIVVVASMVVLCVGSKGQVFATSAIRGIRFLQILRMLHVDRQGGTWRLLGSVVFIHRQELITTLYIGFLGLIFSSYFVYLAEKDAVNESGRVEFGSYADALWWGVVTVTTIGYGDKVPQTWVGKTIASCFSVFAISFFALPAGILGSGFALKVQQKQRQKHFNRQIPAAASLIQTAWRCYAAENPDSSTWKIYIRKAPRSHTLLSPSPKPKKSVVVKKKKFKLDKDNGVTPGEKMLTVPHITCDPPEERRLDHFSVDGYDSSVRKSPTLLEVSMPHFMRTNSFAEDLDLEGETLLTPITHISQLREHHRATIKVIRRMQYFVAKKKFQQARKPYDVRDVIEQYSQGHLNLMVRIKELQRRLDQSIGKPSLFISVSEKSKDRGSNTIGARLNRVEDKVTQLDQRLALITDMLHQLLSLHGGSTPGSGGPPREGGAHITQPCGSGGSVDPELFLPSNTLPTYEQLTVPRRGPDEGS

[20] = target: Potassium voltage-gated channel subfamily KQT member 2 (Rattus norvegicus) (UniProt O88943); test: KCNQ2 potassium channel activity enhancers – cell-based, CHO, FluxOR thallium flux, duplicate, confirmation (AID 2287;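 active = fluorescence ratio rising 3 SD or more over the vehicle control mean in both replicates, plus primary screen hit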;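 note: peak minus minimum thallium fluorescence divided by baseline after K/Tl stimulus; 0% = vehicle mean plus 3 SD and 100% = vehicle minus unstimulated blank difference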); conditions: CHO-KCNQ2 cells, FluxOR thallium flux fluorescence; at 10 µM; stronger effect = higher value
Potassium voltage-gated channel subfamily KQT member 2 (Rattus norvegicus), sequence (O88943 whole entry, looked up): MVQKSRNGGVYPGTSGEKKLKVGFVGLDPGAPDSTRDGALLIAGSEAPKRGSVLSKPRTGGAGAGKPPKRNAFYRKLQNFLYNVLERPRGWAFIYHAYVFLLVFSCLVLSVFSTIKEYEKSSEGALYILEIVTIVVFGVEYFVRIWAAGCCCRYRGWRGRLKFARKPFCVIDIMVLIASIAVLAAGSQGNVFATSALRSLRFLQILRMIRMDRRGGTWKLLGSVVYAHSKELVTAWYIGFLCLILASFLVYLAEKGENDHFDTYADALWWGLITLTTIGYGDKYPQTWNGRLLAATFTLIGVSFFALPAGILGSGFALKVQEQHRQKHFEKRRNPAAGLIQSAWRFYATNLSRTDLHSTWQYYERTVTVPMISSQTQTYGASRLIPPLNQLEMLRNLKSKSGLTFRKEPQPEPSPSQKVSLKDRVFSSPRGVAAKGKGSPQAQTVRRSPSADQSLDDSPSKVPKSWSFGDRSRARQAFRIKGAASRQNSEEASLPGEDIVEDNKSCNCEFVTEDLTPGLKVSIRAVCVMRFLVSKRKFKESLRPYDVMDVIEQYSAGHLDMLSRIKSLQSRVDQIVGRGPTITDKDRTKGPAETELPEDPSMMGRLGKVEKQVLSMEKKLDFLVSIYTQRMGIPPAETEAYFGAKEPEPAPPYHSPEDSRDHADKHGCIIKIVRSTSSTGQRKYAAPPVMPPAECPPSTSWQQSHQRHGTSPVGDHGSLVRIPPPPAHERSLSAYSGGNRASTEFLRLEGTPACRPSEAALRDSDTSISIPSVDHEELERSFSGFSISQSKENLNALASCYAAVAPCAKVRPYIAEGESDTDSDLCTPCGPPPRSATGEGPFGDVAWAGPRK

NN=C1c2cc([N+](=O)[O-])ccc2-c2ccc([N+](=O)[O-])cc21
inactive: outcome [1] | outcome [2] | outcome [3] | outcome [4] | outcome [5] | outcome [6] | outcome [7] | outcome [8] | outcome [9] | outcome [10] | outcome [11] | outcome [12] | outcome [13] | outcome [14] | outcome [15] | outcome [16] | outcome [17]

CC(C)(C)C1CCC(C(=O)NCC(c2cccs2)N2CCOCC2)CC1 (stereo unspecified)
active: potentiation, less the hit threshold [20] 13.3%
inactive: activity increase over 3SD of controls [18] -27.5% | activation over 3SD threshold [19] -18.7%

O=C(NCc1ccccc1)c1ccc(S(=O)(=O)Nc2cccc(C(F)(F)F)c2)cc1
active: potentiation [4] 46% | potentiation [15] 44.3%
inactive: outcome [1] | outcome [2] | outcome [3] | outcome [5] | outcome [6] | outcome [7] | outcome [8] | outcome [9] | outcome [10] | outcome [11] | outcome [12] | outcome [13] | outcome [14] | outcome [16] | outcome [17]

Cc1ccc(Nc2ccc(S(=O)(=O)N3CCOCC3)cc2[N+](=O)[O-])cc1C
inactive: outcome [1] | outcome [2] | outcome [3] | outcome [4] | outcome [5] | outcome [6] | outcome [7] | outcome [8] | outcome [9] | outcome [10] | outcome [11] | outcome [12] | outcome [13] | outcome [14] | outcome [15] | outcome [16] | outcome [17]

COc1ccccc1N1CCN(Cc2cc(=O)c(OCC(=O)NC3CCCC3)co2)CC1
inactive: outcome [1] | outcome [2] | outcome [3] | outcome [4] | outcome [5] | outcome [6] | outcome [7] | outcome [8] | outcome [9] | outcome [10] | outcome [11] | outcome [12] | outcome [13] | outcome [14] | outcome [15] | outcome [16] | outcome [17]

Cc1sc2ncnc(SCC(=O)N(C)C3CCS(=O)(=O)C3)c2c1C (stereo unspecified)
inactive: outcome [1] | outcome [2] | outcome [3] | outcome [5] | outcome [6] | outcome [7] | outcome [8] | outcome [9] | outcome [10] | outcome [11] | outcome [12] | outcome [13] | outcome [14] | outcome [16] | outcome [17]
active: potentiation [4] 24% | potentiation [15] 13.2%

O=[N+]([O-])c1c(Nc2cccc(O)c2)cc(Cl)c2nonc12
inactive: outcome [1] | outcome [2] | outcome [3] | outcome [4] | outcome [5] | outcome [6] | outcome [7] | outcome [8] | outcome [9] | outcome [10] | outcome [11] | outcome [12] | outcome [13] | outcome [14] | outcome [15] | outcome [16] | outcome [17]

CCOC(=O)c1c(C)oc2ccc(O)c(CN3CCCCC3)c12
inactive: outcome [1] | outcome [2] | outcome [3] | outcome [4] | outcome [5] | outcome [6] | outcome [7] | outcome [8] | outcome [9] | outcome [10] | outcome [11] | outcome [12] | outcome [13] | outcome [14] | outcome [15] | outcome [16] | outcome [17]

CCCn1c(=O)c(C(=O)NCC2CCCO2)c(O)c2ccccc21 (stereo unspecified)
active: potentiation [3] 16% | potentiation [4] 11% | potentiation [15] 7.45%
inactive: outcome [1] | outcome [2] | outcome [5] | outcome [6] | outcome [7] | outcome [8] | outcome [9] | outcome [10] | outcome [11] | outcome [12] | outcome [13] | outcome [14] | outcome [16] | outcome [17]

CCCCc1nnc(NC(=O)C2CCN(c3ncnc4sc(C)c(C)c34)CC2)s1
inactive: outcome [1] | outcome [2] | outcome [3] | outcome [4] | outcome [5] | outcome [6] | outcome [7] | outcome [8] | outcome [9] | outcome [10] | outcome [11] | outcome [12] | outcome [13] | outcome [14] | outcome [15] | outcome [16] | outcome [17]

CSc1ccc2nnc(-c3cccc(F)c3)n2n1
inactive: outcome [1] | outcome [2] | outcome [3] | outcome [5] | outcome [6] | outcome [7] | outcome [8] | outcome [9] | outcome [10] | outcome [11] | outcome [12] | outcome [13] | outcome [14] | outcome [16] | outcome [17]
active: potentiation [4] 43% | potentiation [15] 26.8%

O=[N+]([O-])c1cc(Cl)cc(/C=N/NC(=S)Nc2ccc(S(=O)(=O)N3CCOCC3)cc2)c1O
active: potentiation [4] 15% | potentiation [15] 10.1%
inactive: outcome [1] | outcome [2] | outcome [3] | outcome [5] | outcome [6] | outcome [7] | outcome [8] | outcome [9] | outcome [10] | outcome [11] | outcome [12] | outcome [13] | outcome [14] | outcome [16] | outcome [17]

O=S(=O)(NCC1NCCc2ccccc21)c1ccccc1 (stereo unspecified)
inactive: outcome [1] | outcome [2] | outcome [3] | outcome [4] | outcome [5] | outcome [6] | outcome [7] | outcome [8] | outcome [9] | outcome [10] | outcome [11] | outcome [12] | outcome [13] | outcome [14] | outcome [15] | outcome [16] | outcome [17]

CC(C)CCNC(=O)CCC(=O)NNc1nc2ccccc2c2nc(-c3ccccc3)nn12
inactive: outcome [1] | outcome [2] | outcome [3] | outcome [4] | outcome [5] | outcome [6] | outcome [7] | outcome [8] | outcome [9] | outcome [10] | outcome [11] | outcome [12] | outcome [13] | outcome [14] | outcome [16] | outcome [17]
active: potentiation [15] 70.8%

Fc1ccc2c(c1)C(c1ccncc1)=NNC(c1ccc(Cl)cc1)=N2
inactive: outcome [1] | outcome [2] | outcome [3] | outcome [4] | outcome [5] | outcome [6] | outcome [7] | outcome [8] | outcome [9] | outcome [10] | outcome [11] | outcome [12] | outcome [13] | outcome [14] | outcome [15] | outcome [16] | outcome [17]
